# Laboratory results published in PubChem BioAssay (NCI).
# Where “and” joins values, the source holds several entries; their conditions need not be identical. Equal entries are not always repeated. About 83,000 compounds went through this panel and 20% of them were active in at least one assay; those are over-represented in the sample as a whole.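 Note: values are percent growth. 100 is the growth of untreated cells, values between 100 and 0 indicate rising inhibition; between -100 and 0 indicates cell death.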 Calls of active or inactive are those of the source. Rule for the calls: active = growth percent below 10; inactive = the rest.
# Legend:
# Assay in all cases: NCI-60 one-dose screen, 48 h (100 = growth as untreated, 0 = no growth, -100 = all killed)
# HCT-116 colon = system: HCT-116 colon
# HCC-2998 colon = system: HCC-2998 colon
# SR leukemia = details: 10 µM unless noted
# RPMI-8226 leukemia = details: 10 µM
# OVCAR-8 ovarian = details: 10 µM
# OVCAR-5 ovarian = details: 10 µM
# OVCAR-4 ovarian = details: 10 µM
# SK-OV-3 ovarian = details: 10 µM
# IGROV1 ovarian = details: 10 µM
# OVCAR-3 ovarian = details: 10 µM
# HS 578T breast = details: 10 µM
# NCI/ADR-RES ovarian = details: 10 µM
# T-47D breast = details: 10 µM
# BT-549 breast = details: 10 µM
# MDA-MB-435 melanoma = details: 10 µM
# SW-620 colon = details: 10 µM
# MCF7 breast = system: MCF7 breast
# KM12 colon = details: 10 µM
structure (smiles),measurement,setting,value
O=c1ccn(C2CC(O)C(COC(c3ccccc3)(c3ccccc3)c3ccccc3)O2)c(=O)[nH]1 (stereo not given),growth,HCT-116 colon; 100 µM,33.9% (inactive)
same,growth,HCC-2998 colon; 10 µM,122% (inactive)
same,growth,HCC-2998 colon; 100 µM,64.2% (inactive)
COC(=O)C1=COC(C)C2C[n+]3ccc4c([nH]c5ccccc54)c3CC12 (stereo not given),growth,SR leukemia,104% (inactive) and 99.4% (inactive)
same,growth,RPMI-8226 leukemia,93.9% (inactive) and 95.8% (inactive)
same,growth,OVCAR-8 ovarian,107% (inactive) and 89.8% (inactive)
same,growth,OVCAR-5 ovarian,105% (inactive) and 94.7% (inactive)
same,growth,OVCAR-4 ovarian,100% (inactive) and 108% (inactive)
same,growth,SK-OV-3 ovarian,114% (inactive) and 83.8% (inactive)
same,growth,IGROV1 ovarian,103% (inactive) and 82.5% (inactive)
same,growth,OVCAR-3 ovarian,104% (inactive) and 97.4% (inactive)
same,growth,HS 578T breast,111% (inactive) and 79.6% (inactive)
same,growth,NCI/ADR-RES ovarian,108% (inactive) and 102% (inactive)
same,growth,T-47D breast,100% (inactive) and 91.5% (inactive)
same,growth,BT-549 breast,107% (inactive) and 102% (inactive)
same,growth,MDA-MB-435 melanoma,106% (inactive) and 109% (inactive)
same,growth,SW-620 colon,100% (inactive) and 84% (inactive)
same,growth,MCF7 breast; 10 µM,96% (inactive) and 79.2% (inactive)
same,growth,MCF7 breast; 100 µM,28.2% (inactive) and 1% (active)
same,growth,HCT-116 colon; 10 µM,98.4% (inactive) and 99.5% (inactive)
same,growth,HCC-2998 colon; 10 µM,111% (inactive) and 94.1% (inactive)
same,growth,KM12 colon,102% (inactive) and 97.8% (inactive)
Nc1c2ccccc2nc2ccccc12,growth,SR leukemia,0.28% (active) and 18.5% (inactive) and 24.2% (inactive)
same,growth,RPMI-8226 leukemia,43.6% (inactive) and -28.8% (active) and 43.7% (inactive)
same,growth,OVCAR-8 ovarian,-30.4% (active) and 38.1% (inactive) and 29.2% (inactive)
same,growth,OVCAR-5 ovarian,78.4% (inactive) and 55.4% (inactive)
same,growth,OVCAR-4 ovarian,4.83% (active) and 33.8% (inactive) and 56.2% (inactive)
same,growth,SK-OV-3 ovarian,18.9% (inactive) and 40% (inactive) and 34.1% (inactive)
same,growth,IGROV1 ovarian,13.6% (inactive) and -40.3% (active) and 32.2% (inactive)
same,growth,OVCAR-3 ovarian,3.88% (active) and 52.9% (inactive)
same,growth,HS 578T breast,44.9% (inactive) and 27.5% (inactive) and 82.2% (inactive)
same,growth,NCI/ADR-RES ovarian,7.27% (active) and 43.1% (inactive) and 37% (inactive)
same,growth,T-47D breast,13.3% (inactive) and 30.4% (inactive) and 32.3% (inactive)
same,growth,BT-549 breast,33.8% (inactive) and 69.9% (inactive) and 83.1% (inactive)
same,growth,MDA-MB-435 melanoma,6.39% (active) and 30% (inactive) and 48.5% (inactive)
same,growth,SW-620 colon,2.21% (active) and 14.3% (inactive) and 26.8% (inactive)
same,growth,MCF7 breast; 10 µM,2.34% (active) and 7.36% (active) and 9.98% (active)
same,growth,HCT-116 colon; 10 µM,7.6% (active) and 17.9% (inactive) and 18.2% (inactive)
same,growth,HCC-2998 colon; 10 µM,37.9% (inactive) and 24.7% (inactive) and 40.8% (inactive)
CN(C)C(=S)SC(=S)N(C)C,growth,SR leukemia,42.6% (inactive) and 52.1% (inactive)
same,growth,RPMI-8226 leukemia,62.7% (inactive)
same,growth,OVCAR-8 ovarian,107% (inactive) and 96.6% (inactive)
same,growth,OVCAR-5 ovarian,106% (inactive) and 108% (inactive)
same,growth,OVCAR-4 ovarian,72.9% (inactive) and 32.9% (inactive)
same,growth,SK-OV-3 ovarian,115% (inactive) and 110% (inactive)
same,growth,IGROV1 ovarian,96.2% (inactive) and 94.3% (inactive)
same,growth,OVCAR-3 ovarian,98.8% (inactive) and 96.2% (inactive)
same,growth,HS 578T breast,106% (inactive) and 102% (inactive)
same,growth,NCI/ADR-RES ovarian,104% (inactive) and 101% (inactive)
same,growth,T-47D breast,67% (inactive) and 96.3% (inactive)
same,growth,BT-549 breast,109% (inactive) and 115% (inactive)
same,growth,MDA-MB-435 melanoma,94.6% (inactive) and 93% (inactive)
same,growth,SW-620 colon,102% (inactive) and 96% (inactive)
same,growth,MCF7 breast; 10 µM,35.3% (inactive) and 71.2% (inactive)
same,growth,HCT-116 colon; 10 µM,87% (inactive) and 67.7% (inactive)
same,growth,HCC-2998 colon; 10 µM,96.7% (inactive) and 107% (inactive)
Oc1ccc(N=Nc2ccccn2)c(O)c1,growth,SR leukemia,10.6% (inactive)
same,growth,RPMI-8226 leukemia,21.2% (inactive)
same,growth,OVCAR-8 ovarian,18.5% (inactive)
same,growth,OVCAR-5 ovarian,53.8% (inactive)
same,growth,OVCAR-4 ovarian,29.8% (inactive)
same,growth,SK-OV-3 ovarian,25.5% (inactive)
same,growth,IGROV1 ovarian,19.9% (inactive)
same,growth,OVCAR-3 ovarian,32.7% (inactive)
same,growth,HS 578T breast,65.1% (inactive)
same,growth,NCI/ADR-RES ovarian,14.7% (inactive)
same,growth,T-47D breast,37.3% (inactive)
same,growth,BT-549 breast,36.6% (inactive)
same,growth,MDA-MB-435 melanoma,32.5% (inactive)
same,growth,SW-620 colon,32.9% (inactive)
same,growth,MCF7 breast; 10 µM,14.5% (inactive)
same,growth,HCT-116 colon; 10 µM,18.7% (inactive)
same,growth,HCC-2998 colon; 10 µM,30% (inactive)
CC[N+](CC)=c1ccc2nc3c(cc(N)c4ccccc43)oc-2c1,growth,SR leukemia,-47.2% (active)
same,growth,RPMI-8226 leukemia,10.2% (inactive)
same,growth,OVCAR-8 ovarian,-28.4% (active)
same,growth,OVCAR-5 ovarian,-81.7% (active)
same,growth,OVCAR-4 ovarian,-42.6% (active)
same,growth,SK-OV-3 ovarian,-72.7% (active)
same,growth,IGROV1 ovarian,-42.2% (active)
same,growth,OVCAR-3 ovarian,-56.8% (active)
same,growth,HS 578T breast,-26.2% (active)
same,growth,NCI/ADR-RES ovarian,-62.2% (active)
same,growth,T-47D breast,-44% (active)
same,growth,BT-549 breast,-53.4% (active)
same,growth,MDA-MB-435 melanoma,-82.2% (active)
same,growth,SW-620 colon,-25.2% (active)
same,growth,MCF7 breast; 10 µM,-46.3% (active)
same,growth,HCT-116 colon; 10 µM,-27.1% (active)
same,growth,HCC-2998 colon; 10 µM,-78% (active)
